Inhibition data for 108 compounds are collected here from PubChem BioAssay AID488890 (Southern Research Specialized Biocontainment Screening …, 2010).

Structures are written as SMILES. The campaign covered roughly 320,000 compounds. About 1,300 (0.41%) were called active. Not shown: some 3% with an inconclusive outcome. No rule for the calls is given here. A selection follows. Entries with a potency or affinity are not part of this list.

The nature of this test: growth inhibition of non-replicating M. tuberculosis (AID 488890).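 Also: plate controls were DMSO cells for no effect and high antibiotic wells for full effect.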 To be noted: Mycobacterium tuberculosis non-replicating, at 25 µM, stronger effect = higher value.
For `COc1ccc(C(CC(=O)N2CCCC(C)C2)c2c(OC)cc(OC)c3ccc(=O)oc23)cc1` (stereo not drawn), the inhibition was 28.4%.
Regarding `Cc1ccc(S(=O)(=O)Nc2ncnc3ccccc23)cc1`, the inhibition was -1.77%.
Consider `CCCCn1c(SCC(=O)NCc2ccco2)nc2cc(S(N)(=O)=O)ccc21`, for which the inhibition is 1.57%.
Next, `COc1ccc(C2=NN(C(=O)CSc3nc(=O)n4cc(C)ccc4n3)C(c3ccc(C)cc3)C2)cc1` (stereo not drawn): 38.7%; `Cc1ccc2cc(C3CC(c4ccco4)=NN3C(=O)CCC(=O)O)c(Cl)nc2c1` (stereo not drawn): 2.6%.
`CCOC(=O)c1c(C)c(C(=O)NC(C)COC)c(C)n1CC` (stereo not drawn): the inhibition is -4.24%.
Regarding `N#Cc1c(-c2ccc(Cl)cc2)nc2n(c1=O)CCCS2`, the inhibition worked out at 4.51%.
On to `O=c1c(C(c2ccc(Cl)cc2)c2c(O)nc3n(c2=O)CCCS3)c(O)nc2n1CCCS2`, for which the inhibition worked out at 8.19%.
Next, `Cc1ccc(C(=O)N/N=C\c2ccc([N+](=O)[O-])o2)cn1`: 70.4%; `O=C(N/N=C/c1cccn1-c1ccc([N+](=O)[O-])cc1)c1cccnc1`: -10.5%.
Regarding `O=C(N/N=C/c1ccc(-c2ccccc2[N+](=O)[O-])o1)c1cncc(Br)c1`, the inhibition was 11.6%.
With `O=C(N/N=C/c1ccc([N+](=O)[O-])cc1)c1cccnc1`, the inhibition was -3.53%.
Turning to `O=C(N/N=C/c1ccccc1[N+](=O)[O-])c1ccncc1`, the inhibition stood at 35.4%.
Next, `Cc1ccc(C(=O)N/N=C\c2sccc2C)cn1`: -5.99%; `O=C(N/N=C/c1ccc(O)c([N+](=O)[O-])c1)c1ccncc1`: 56.1%.
As to `Cc1ccc(/C=N\NC(=O)c2cncc(Br)c2)o1`, the inhibition stood at 46.2%.
Regarding `CCOc1ccc(C(=O)NC2CCN(C(=O)Nc3ccc(F)cc3)CC2)cc1`, the inhibition is -4.31%.
For the compound `CN(c1ccccc1)S(=O)(=O)c1ccc(Cl)c(C(=O)NC2=NCCS2)c1`, the inhibition is 27.5%.
Consider `O=C(Nc1nnc(C23CC4CC(CC(C4)C2)C3)s1)c1ccc(N2C(=O)CCC2=O)cc1`, for which the inhibition was found to be 13.4%.
In the case of `COc1cc(NC(=S)N2CCOCC2)c(OC)cc1Cl`, the inhibition was 1.57%.
On to `CCOc1ccccc1NC(=O)C1CCCCN1S(=O)(=O)c1ccc(F)cc1` (stereo not drawn), for which the inhibition came to 14.8%.
With `COc1ccc(/C=C2\C(=O)NC(=O)N(Cc3ccccc3)C2=O)c(OC)c1OC`, the inhibition was -15.4%.
Consider `O=C(NCC(=O)N1CCN(Cc2ccc3c(c2)OCO3)CC1)c1ccccc1F`, for which the inhibition was found to be 6.65%.
Next, `N#C/C(N)=C(/C#N)N=Cc1cccc(Cl)c1`: 8.31%.
Next, `CNC(=O)/C(C#N)=C/c1ccc(OCCOc2ccccc2)cc1`: 63.6%; `CCOc1ccc(NC(=O)CCC(=O)N/N=C/c2ccc3c(c2)OCO3)cc1`: 12.5%.
For the compound `O=C(N/N=C/c1cccc([N+](=O)[O-])c1)c1cccc(Br)c1`, the inhibition is -5.27%.
Under `Cc1ccc(/C=N/NC(=O)C(C)Oc2ccccc2[N+](=O)[O-])s1` (stereo not drawn) stands -10.9%.
Consider `CCOc1ccc(/C=N/NC(=O)CCC(=O)Nc2ccc(F)cc2)cc1`, for which the inhibition worked out at 1.12%.
For `O=C(N/N=C/c1ccc(O)cc1)c1cncc(Br)c1`, the inhibition was 17.6%.
Take `CCOc1ccc(NC(C)C(=O)N/N=C/c2ccc([N+](=O)[O-])cc2)cc1` (stereo not drawn): the inhibition was determined as 7.41%.
As to `O=C(N/N=C/c1ccc(Br)s1)c1cccc([N+](=O)[O-])c1`, the inhibition is -22%.
Next, `Cn1cccc1/C=N\NC(=O)c1cncc(Br)c1`: -6.5%; `COC(=O)c1c(C)[nH]c(C(=O)CSc2nnnn2-c2ccccc2)c1C`: -4%.
Under `O=C(COC(=O)c1ccccc1NC(=O)c1ccco1)NC1CCS(=O)(=O)C1` (stereo not drawn) stands 73.7%.
As for `O=C(COC(=O)C1CCN(C(=O)Nc2ccccc2)CC1)NCC(F)(F)F`, the inhibition was -2.77%.
Turning to `CS(=O)(=O)N1CCC(C(=O)NCc2ccc(Cl)cc2)CC1`, the inhibition was 8.1%.
Next, `COc1ccc(-n2nc3cc(C)c(NC(C)=O)cc3n2)cc1`: 1.69%; `COC(=O)Cn1c(CN2CCN(C(=O)c3ccco3)CC2)nc2c1c(=O)n(C)c(=O)n2C`: 0.07%; `O=P(Cc1cccc[n+]1[O-])(c1ccccc1)c1ccccc1`: -13.7%.
As to `CC(C)C(c1nnnn1Cc1ccccc1)N1CCN(Cc2ccc3c(c2)OCO3)CC1` (stereo not drawn), the inhibition was determined as 31.2%.
Under `Cc1nc(SCC(=O)N2CCOCC2)c2c(=O)n(C)c(=O)n(CC(C)C)c2n1` stands -4.99%; under `Cc1ccccc1NCC(=O)N/N=C/c1ccc([N+](=O)[O-])cc1`, 10%.
As to `Cc1onc(-c2ccccc2)c1C(=O)N/N=C/c1ccc([N+](=O)[O-])c(O)c1`, the inhibition was 32%.
Under `CCOC(=O)N/N=C/c1ccc(N2CCOCC2)s1` stands 1.14%; under `CCOC(=O)N/N=C\c1ccc(C)s1`, -9.49%.
Consider `O=C(NN=Cc1ccc(N2CCOCC2)s1)c1ccc([N+](=O)[O-])cc1`, for which the inhibition was 0.11%.
As for `Cc1onc(-c2ccccc2)c1C(=O)N/N=C/c1cccs1`, the inhibition stood at 51.2%.
As to `Cc1ccccc1NCC(=O)N/N=C\C=C\c1cccc([N+](=O)[O-])c1`, the inhibition was found to be 44%.
As to `O=C(N/N=C/c1ccc(Br)s1)c1ccc([N+](=O)[O-])cc1`, the inhibition turned out to be 10.3%.
Consider `CN(Cc1nc2ccccc2c(=O)[nH]1)C(=O)c1ccc(S(=O)(=O)N(C)C)cc1`, for which the inhibition is -7.99%.
For the compound `Cc1ccc(Cc2c(C)c(C#N)c3[nH]c4ccccc4n3c2=O)cc1`, the inhibition turned out to be 55.7%.
For `COc1ccc(S(=O)(=O)N2CCC(Nc3ccccc3Cl)CC2)cc1`, the inhibition was 35%.
Next, `COc1ccc(NC(=O)CN(Cc2ccccc2)S(C)(=O)=O)c(OC)c1`: 6.99%; `CO/N=C(\C)c1ncc(C(F)(F)F)cc1N1CCOCC1`: -6.77%; `Cc1ccc(C(=O)NC(NCC2CCCO2)C(Cl)(Cl)Cl)cc1` (stereo not drawn): -8.87%.
In the case of `CC1CCCN(CCCNC(=O)c2ccc(N3CCCC3=O)cc2)C1` (stereo not drawn), the inhibition is -2.78%.
Take `O=C(CCC(=O)N1CCN(c2ccccc2)CC1)Nc1nnc(C2CCCCC2)s1`: the inhibition was -14.5%.
Under `O=C(CSc1nnc(COc2ccccc2F)n1-c1ccccc1)NC1CCS(=O)(=O)C1` (stereo not drawn) stands -2.12%.
For the compound `Cc1ccc(NC(=S)N(CCN(C)C)Cc2cc3cc(C)ccc3[nH]c2=O)cc1`, the inhibition worked out at 56.8%.
As to `COc1ccccc1CNC(=O)c1cnccn1`, the inhibition turned out to be 41.3%.
Regarding `O=C(N/N=C\c1cc(Br)c(Br)o1)c1cncc(Br)c1`, the inhibition is -11.5%.
On to `O=C(N/N=C/c1ccc(Cl)s1)c1ccccc1[N+](=O)[O-]`, for which the inhibition amounted to 19.9%.
On to `COc1cc([N+](=O)[O-])cc(/C=N/NC(=O)c2cncc(Br)c2)c1O`, for which the inhibition turned out to be 10.5%.
In the case of `O=C(N/N=C/c1ccc(Br)s1)c1ccccc1[N+](=O)[O-]`, the inhibition turned out to be 88.6%.
Take `Cc1ccc(-c2cc(C(=O)OCn3nnc4ccccc4c3=O)c3ccccc3n2)cc1`: the inhibition is -0.92%.
Under `CC1NC(=S)N(C2CCCCC2)C1=O` (stereo not drawn) stands 7.51%; under `O=C1c2ccccc2C(=O)N1C1CCCCC1`, -9.63%; under `COc1ccc2[nH]c(=O)c(CN(C(=O)c3cccnc3)c3ccc(C)c(C)c3)cc2c1`, -6.7%.
`O=C(O)c1cccc(CSc2nnc(-c3ccco3)o2)c1`: the inhibition was 3.8%.
On to `O=C(O)c1ccc(CSc2nnc(-c3ccco3)o2)cc1`, for which the inhibition is 3.82%.
Under `Brc1ccc(-c2nnc(-c3ccco3)o2)cc1` stands 9.05%.
With `Cc1cccc(-c2nnc(SCc3ccccc3)o2)c1`, the inhibition came out at 64.4%.
Consider `COc1ccccc1N1CCN(CC(O)COCc2cccs2)CC1` (stereo not drawn), for which the inhibition was -4.29%.
Consider `Cc1c(NC(=O)c2ccccc2NC(=O)COc2ccccc2)cccc1C(=O)O`, for which the inhibition was found to be 4.87%.
Under `COc1cc2[nH]c(=O)n(C3CCCCC3)c(=O)c2cc1OC` stands 6.65%; under `COc1c[nH]n(-c2ccccc2)c(=O)c1=O`, 3.41%.
Turning to `O=C(C1CC(=O)N(c2ccc(Cl)cc2)C1)N1CCOCC1` (stereo not drawn), the inhibition was -7.5%.
With `COc1ccc(OCC(=O)N/N=C2\CCCc3ccccc32)cc1`, the inhibition was determined as 34.2%.
Turning to `COc1ccc(OCC(=O)N/N=C2\CCCCc3ccccc32)cc1`, the inhibition stood at 22.5%.
In the case of `Cc1c(Cl)c([N+](=O)[O-])nn1CC(=O)N1CCN(Cc2ccccc2)CC1`, the inhibition is -5.75%.
`O=C(COc1c(Cl)cccc1Cl)NN1C(=O)CSC1=S`: the inhibition stood at 8.7%.
Regarding `C/C(=N\NC(=O)CCCNc1ccccc1)c1ccncc1`, the inhibition is 1.29%.
Next, `CCCCCCCC(=O)N/N=C(\C)c1cccnc1`: -21.2%.
For the compound `C/C(=N\NC(=O)CCCNc1cccc(C)c1)c1ccncc1`, the inhibition was -0.79%.
Next, `CCCCCCCCCC(=O)N/N=C(\C)c1cccnc1`: -3.96%; `FC(F)C(F)(F)C1=CC(c2ccccc2)=NCCN1`: 12.6%; `COc1ccc(CN(C(=O)c2ccco2)C2CCS(=O)(=O)C2)cc1` (stereo not drawn): 1.18%.
`Cn1cccc1/C=N/NC(=O)c1cc(-c2cccs2)nc2ccccc12`: the inhibition is -12.1%.
Next, `COc1ccc(CNC(=O)C(C)c2ccc([N+](=O)[O-])cc2)cc1` (stereo not drawn): 36.2%; `COc1ccc(N2CCN(S(=O)(=O)c3ccc4c(c3)CC(C)N4C(=O)C3CC3)CC2)cc1` (stereo not drawn): -6.48%; `O=C(COC(=O)c1ccc([N+](=O)[O-])o1)c1ccccc1`: 22.4%.
Next, `O=C(COC(=O)c1ccc([N+](=O)[O-])o1)NCc1ccccc1`: 49.8%; `O=C(OCC(=O)N1CCN(S(=O)(=O)c2ccc(Cl)cc2)CC1)c1ccc([N+](=O)[O-])o1`: 67.7%; `CCc1ccc(C(=O)OCC(=O)c2c(N)n(CC(C)C)c(=O)n(C)c2=O)cc1`: 24.9%.
As to `COc1cc(C(=O)COC(=O)c2ccc([N+](=O)[O-])o2)cc(OC)c1OC`, the inhibition is 34.7%.
In the case of `Cn1c(N)c(C(=O)COC(=O)c2ccc([N+](=O)[O-])o2)c(=O)n(C)c1=O`, the inhibition was 69.7%.
For the compound `O=C(OCC(=O)N1CCN(S(=O)(=O)c2ccccc2)CC1)c1ccc([N+](=O)[O-])o1`, the inhibition worked out at 66.7%.
Regarding `COc1ccc(OC)c(C(=O)COC(=O)c2ccc([N+](=O)[O-])o2)c1`, the inhibition came out at 54.8%.
Under `COc1ccccc1C(=O)N1CCC(C(=O)c2ccc(F)cc2)CC1` stands 5.17%; under `O=C(O)C1CCCN(S(=O)(=O)c2ccccc2[N+](=O)[O-])C1` (stereo not drawn), -3.19%; under `CC(=O)c1cccc(NC(=O)CCc2nnc3ccc(N4CCN(C)CC4)nn23)c1`, 1.24%.
As for `COC(=O)c1[nH]nc(C(=O)OC(C)(C)C)c1-c1ccccc1`, the inhibition came out at 0.97%.
Turning to `COc1ccc(C(=O)NCC(C)NC(=O)c2ccc(OC)c(Br)c2)cc1Br` (stereo not drawn), the inhibition is -0.81%.
As for `CCC(Oc1ccc(F)cc1)C(=O)N1CCCCCCC1` (stereo not drawn), the inhibition is -13.2%.
On to `COCCNC(=O)CS(=O)(=O)Cc1nc(-c2ccc(C)cc2)oc1C`, for which the inhibition was -26%.
Consider `CCC(CO)Nc1ncnc2onc(-c3ccc(F)cc3)c12` (stereo not drawn), for which the inhibition is -5.65%.
Under `Cc1nnsc1C(=O)N1CCN(c2cc(C(F)(F)F)ccn2)CC1` stands 1.32%.

In general, inhibition refers to the change of the read-out against control, counted positive when it falls.
